# Values joined by “and” are separate entries in the source; they are usually repeats but may differ in a detail not shown here. Equal entries are not always repeated. This is part of a sample that, as a whole, favours compounds with a hit. Of some 79,000 tested, about 15% had one in any assay. Where a structure was tested more than once in an assay, its records may differ in their call. Active and inactive are the calls of the source. Rule as the data show it: active = growth inhibition above about 70%; inactive = the rest.
# Assays:
# [1] = NCI Yeast Anticancer Drug Screen. Data for the rad50 strain (AID 155);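 also: 0% = growth of vehicle-only cultures of the same strain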; details: S. cerevisiae rad50 strain growth inhibition, stronger effect = higher value
# Outline: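 Readout: growth inhibition relative to vehicle-treated cultures. Compound exposure was carried out in a genetically defined yeast strain deficient in DNA damage repair.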
# [2] = NCI Yeast Anticancer Drug Screen. Data for the mec2-1 strain (AID 157); details: S. cerevisiae mec2-1 strain, stronger effect = higher value
# Outline: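 Growth inhibition is read against vehicle-treated controls after compound exposure of the mec2-1 yeast strain, which is defective in DNA damage repair or cell cycle control.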
# [3] = NCI Yeast Anticancer Drug Screen. Data for the sgs1 mgt1 strain (AID 161);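 also: 0% = growth of cultures given vehicle only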; details: S. cerevisiae sgs1 mgt1 strain, stronger effect = higher value
# Outline: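 Percent growth inhibition was derived by comparing compound-exposed mutant yeast with vehicle-exposed cultures. The strain carries alterations in DNA damage repair.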
# [4] = NCI Yeast Anticancer Drug Screen. Data for the cln2 rad14 strain (AID 165);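 also: 0% = growth equal to vehicle treated cultures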; details: S. cerevisiae cln2 rad14 strain, stronger effect = higher value
# Outline: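 Growth inhibition, relative to vehicle-treated controls, is the read-out. The test organism is a yeast strain with defined genetic alterations, cln2 rad14.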
# [5] = NCI Yeast Anticancer Drug Screen. Data for the bub3 strain (AID 167); details: S. cerevisiae bub3 mutant strain, stronger effect = higher value
# Outline: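 Readout: yeast growth inhibition, expressed relative to vehicle-only wells. The test organism is a mutant strain from a panel with lesions in DNA repair or checkpoint genes.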
# [6] = NCI Yeast Anticancer Drug Screen. Data for the mlh1 rad18 strain (AID 175); details: S. cerevisiae mlh1 rad18 strain growth inhibition, stronger effect = higher value
# Outline: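 Cells of a genetically altered yeast strain, deficient in DNA damage repair, were treated with compound. Their growth was then compared with that of vehicle-treated cultures to give inhibition.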
# [7] = at 5.0 µM (retest, dose inferred, filed as 0.5)
# [8] = at 50.0 µM (retest, dose inferred, filed as 5.0)
SMILES,"growth inhibition [1, 7]","growth inhibition [1, 8]",growth inhibition ([1]; at 50.0 µM),"growth inhibition [2, 7]","growth inhibition [2, 8]",growth inhibition ([2]; at 50.0 µM),"growth inhibition [3, 7]","growth inhibition [3, 8]",growth inhibition ([3]; at 50.0 µM),"growth inhibition [4, 7]","growth inhibition [4, 8]",growth inhibition ([4]; at 50.0 µM),"growth inhibition [5, 7]","growth inhibition [5, 8]",growth inhibition ([5]; at 50.0 µM),"growth inhibition [6, 7]","growth inhibition [6, 8]",growth inhibition ([6]; at 50.0 µM)
Cc1nc2ccccc2cc1CCl,-113% (inactive),91% (active),82.5% (active),-44% (inactive),46% (inactive),59.5% (inactive),-51% (inactive),91% (active),63.8% (inactive),-47% (inactive),80% (active),70.3% (active),-69% (inactive),76% (active),32.9% (inactive),-122% (inactive),90% (active),69.8% (inactive)
CCN(CC)CCNc1nc(NCCN(CC)CC)c2nc(-c3ccccc3)c(-c3ccccc3)nc2n1,91% (active),98% (active),98.8% (active),84% (active),98% (active),98.2% (active),95% (active),99% (active),98.8% (active),76% (active),97% (active),98% (active),92% (active),98% (active),98% (active),92% (active),98% (active),98.4% (active)
CCCCCCN(CCCCCC)C(=O)C1=C(C)NC(C)=C(C(=O)N(CCCCCC)CCCCCC)C1,1% (inactive),15% (inactive),56.4% (inactive),-16% (inactive),-3% (inactive),4.4% (inactive),-8% (inactive),-1% (inactive),85.2% (active),33% (inactive),14% (inactive),0.5% (inactive),-5% (inactive),17% (inactive),34.9% (inactive),-1% (inactive),-13% (inactive),59% (inactive)
O=C1Nc2ccccc2C1(O)C/C(=N/O)c1ccc2ccccc2c1 (stereo unspecified),34% (inactive),36% (inactive),35.1% (inactive),27% (inactive),40% (inactive),13.9% (inactive),71% (active),51% (inactive),49.5% (inactive),52% (inactive),44% (inactive),38% (inactive),47% (inactive),77% (active),14.9% (inactive),40% (inactive),64% (inactive),66.5% (inactive)
COc1cc2c3c(c1)SCCC(=O)N3CCN2,17% (inactive),17% (inactive),71.7% (active),4% (inactive),4% (inactive),81.2% (active),15% (inactive),15% (inactive),-22.6% (inactive),-4% (inactive),-4% (inactive),80.4% (active),0% (inactive),0% (inactive),73.3% (active),14% (inactive),14% (inactive),45.7% (inactive)
C1=C(CN2CCCCC2)COc2ccccc21,9% (inactive),30% (inactive),51.4% (inactive),1% (inactive),45% (inactive),22.9% (inactive),-7% (inactive),61% (inactive),46.5% (inactive),0% (inactive),28% (inactive),65% (inactive),6% (inactive),44% (inactive),59.8% (inactive),20% (inactive),54% (inactive),76.7% (active)
CCOc1ccc2ccccc2c1C(Cc1ccc(Cl)cc1)NCCO (stereo unspecified),-1% (inactive),-1% (inactive),89.3% (active),-2% (inactive),6% (inactive),93.5% (active),-21% (inactive),2% (inactive),94.3% (active),1% (inactive),-7% (inactive),98.6% (active),-2% (inactive),-3% (inactive),94.7% (active),1% (inactive),22% (inactive),98.5% (active)
O=C1c2cccc(NCCCNCCO)c2C(=O)c2cccc(NCCCNCCO)c21,33% (inactive),47% (inactive),43.2% (inactive) and 9.05% (inactive),-8% (inactive),2% (inactive),23.6% (inactive) and 5.3% (inactive),26% (inactive),39% (inactive),12.7% (inactive) and 88.5% (active),30% (inactive),39% (inactive),9% (inactive) and 48.1% (inactive),13% (inactive),39% (inactive),-8.35% (inactive) and 63.1% (inactive),15% (inactive),42% (inactive),81.5% (active) and 83.4% (active)
CCOC(=O)Nc1c(C)cc(C)c(Br)c1C,-3% (inactive),-3% (inactive),97.2% (active),-12% (inactive),6% (inactive),98.7% (active),1% (inactive),12% (inactive),94.9% (active),0% (inactive),-20% (inactive),98.9% (active),-5% (inactive),-8% (inactive),98.6% (active),9% (inactive),22% (inactive),99.2% (active)
COC1C(O)C(C)OC(OC2C(Oc3cccc4c(O)c5c(=O)oc6ccc(C)c7c(=O)oc(c34)c5c67)OC(C)C3O[C@H](c4ccccc4)OC32)C1O (stereo partly specified),82% (active),96% (active),86.5% (active),70% (active),96% (active),88.5% (active),73% (active),96% (active),91% (active),59% (inactive),96% (active),88.3% (active),74% (active),95% (active),89.6% (active),77% (active),93% (active),77.3% (active)
CC(=O)[O-].[O-]c1c(Cl)cc(Cl)cc1/C=N/Nc1ccccn1.[Zn+2],5% (inactive),93% (active),96.5% (active),16% (inactive),96% (active),87.8% (active),4% (inactive),96% (active),98.1% (active),-1% (inactive),93% (active),95.5% (active),-4% (inactive),96% (active),37.2% (inactive),3% (inactive),93% (active),97% (active)
OC1CC2CCCC(C1)C2 (stereo unspecified),-2% (inactive),3% (inactive),-17.8% (inactive),4% (inactive),1% (inactive),17.8% (inactive),-2% (inactive),3% (inactive),-12.2% (inactive),-5% (inactive),-3% (inactive),72.5% (active),0% (inactive),-10% (inactive),-18.6% (inactive),-1% (inactive),-2% (inactive),-1.65% (inactive)
Oc1cc2c(cc1C(c1ccc3c(c1)OCO3)N1CCN(C(c3ccc4c(c3)OCO4)c3cc4c(cc3O)OCO4)CC1)OCO2 (stereo unspecified),2% (inactive),98% (active),81.9% (active),-1% (inactive),99% (active),92.8% (active),8% (inactive),98% (active),78.2% (active),8% (inactive),49% (inactive),24.4% (inactive),2% (inactive),-1% (inactive),54.2% (inactive),3% (inactive),94% (active),93.2% (active)
Nc1c(C(=O)O)ccc(C(=O)O)c1C(=O)O,-131% (inactive),-173% (inactive),-5.95% (inactive) and 2.45% (inactive),-50% (inactive),-53% (inactive),14.1% (inactive) and -1% (inactive),-54% (inactive),-67% (inactive),25% (inactive) and 3.8% (inactive),-56% (inactive),-60% (inactive),3.75% (inactive) and -23.4% (inactive),-65% (inactive),-79% (inactive),-2.6% (inactive) and -5.8% (inactive),-113% (inactive),-123% (inactive),33.5% (inactive) and -12.9% (inactive)
O=C(CNCc1ccccc1)Oc1c(Cl)c(Cl)c(Cl)c(Cl)c1Cl,3% (inactive),32% (inactive),72.5% (active),22% (inactive),43% (inactive),62.5% (inactive),-13% (inactive),55% (inactive),85.2% (active),-5% (inactive),11% (inactive),51.4% (inactive),-4% (inactive),31% (inactive),20% (inactive),29% (inactive),73% (active),64.7% (inactive)
O=C1CSC(=S)N1c1ccc(Cl)c(C(F)(F)F)c1,-1% (inactive),36% (inactive),97.5% (active),0% (inactive),11% (inactive),97.7% (active),6% (inactive),97% (active),98.9% (active),-4% (inactive),-10% (inactive),58.4% (inactive),-6% (inactive),56% (inactive),98.5% (active),11% (inactive),95% (active),98.3% (active)
Nc1ccc([N+](=O)[O-])c(S(=O)(=O)O)c1,-160% (inactive),-143% (inactive),60.8% (inactive) and -0.9% (inactive),-46% (inactive),-47% (inactive),28.6% (inactive) and -3.55% (inactive),-60% (inactive),-54% (inactive),46% (inactive) and 3.45% (inactive),-56% (inactive),-53% (inactive),40.2% (inactive) and -6.5% (inactive),-71% (inactive),-57% (inactive),78.8% (active) and -31.6% (inactive),-139% (inactive),-104% (inactive),64.6% (inactive) and 6.45% (inactive)

# — PubChem BioAssay (NCI)
